GPR151 activ: activators of human GPR151; PathHunter beta-arrestin GPR151 cells, luminescence; 650,000 tested, 1% active; activation, % at 11.2 µM; Q8TDV0; in the data active = activation above about 4.9%
Target sequence (Q8TDV0 whole entry, looked up): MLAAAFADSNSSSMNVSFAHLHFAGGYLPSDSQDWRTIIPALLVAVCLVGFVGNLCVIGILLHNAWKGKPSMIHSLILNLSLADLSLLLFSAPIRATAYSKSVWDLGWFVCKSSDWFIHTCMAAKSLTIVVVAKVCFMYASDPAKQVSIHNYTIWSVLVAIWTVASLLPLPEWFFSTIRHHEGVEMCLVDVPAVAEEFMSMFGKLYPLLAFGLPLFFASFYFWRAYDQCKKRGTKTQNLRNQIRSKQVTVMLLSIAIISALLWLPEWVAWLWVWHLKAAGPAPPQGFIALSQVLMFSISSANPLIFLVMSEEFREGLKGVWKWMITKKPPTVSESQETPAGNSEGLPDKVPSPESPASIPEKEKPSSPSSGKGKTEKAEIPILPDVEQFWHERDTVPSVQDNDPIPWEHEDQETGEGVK
FBW7 activator: human FBW7 E3 ligase activation, primary screen; Q969H0; AlphaScreen FBW7–phospho-cyclin E peptide binding, activator screen; normalized activity (activation), % at 26.1 µM; 650,000 tested, 0.13% active; AID 1259310; in the data active = normalized activity above about 1.9%;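 also: purified mutant Fbw7 with reduced substrate affinity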
TEAD-YAP block: TEAD-YAP interaction inhibition; HEK-TIYL cells, TEAD-Gal4/YAP UAS-luciferase luminescence; inhibition, % at 9.12 µM; 640,000 tested, 1.4% active; in the data active = inhibition above about 32%
MITF inh: human MITF inhibition, primary screen | O75030 | AlphaScreen MITF homodimerization, bead proximity signal | inhibition, % at 2.6 µM | 650,000 tested, 0.91% active; in the data active = inhibition above about 50%
GPR151 confirm: confirmation of human GPR151 activators; shares compounds with GPR151 activ; GPR151 PathHunter beta-arrestin cells, luminescence, 90 min; % of EA-reagent control over plate median; activation, % at 11.2 µM; 6,700 tested, under 10 active;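 active = mean percent activation across replicates above the confirmation screen cutoff of 4.91%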
GPR119 counter: activates human GPR119 in a GPR151 counter-screen; shares compounds with GPR151 activ; GPR119 PathHunter beta-arrestin cells, luminescence, 90 min; 0 = compound-well median, 100 = enzyme-acceptor control; activation, % at 11.2 µM; 6,700 tested, 0.3% active; AID 1508611;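 active = mean percent activation in the counterscreen above 29.09%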;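 also: counterscreen on off-target GPR119 to flag nonselective hits from the GPR151 activator screen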
Of the large screens only hits and unclear results are named; the others gave an inactive call (follow-up assays come after a bar, where shown); ! = not confirmed by another sample. Rows were chosen to be rich in hits. Some 3.5% of all compounds tested hit in one or more screens of this group.

COc1cccc(C(c2c(O)[nH]c(=O)[nH]c2=O)N2CCCC(C)C2)c1OC (stereo not given)	GPR151 activ 18.5 | GPR151 confirm inactive | GPR119 counter inactive
CC(=O)N1CCN(c2c(F)c(F)c(F)c(F)c2C(=O)c2ccccc2)CC1	none
N#CC1=C(N)Oc2c(c(=O)oc3ccccc23)C1c1cccc(Cl)c1 (stereo not given)	none
CCOc1ccc(CN2CCN(c3ccccc3)CC2)cc1	none
O=C1C=C2C=C[C@H]3C[C@]2(O1)[C@@H]1CCCCN13	GPR151 activ 9.6! | GPR151 confirm inactive | GPR119 counter inactive
Cc1[nH]c2c(Cl)ccc(Cl)c2c1CCN	GPR151 activ 6.8 | GPR151 confirm inactive | GPR119 counter inactive
C=CCc1cc(OC)c2c(c1OC)OCO2	GPR151 activ 10.6 | GPR151 confirm inactive | GPR119 counter inactive
COc1cccc(CCNCc2cc(OC)c(OC)cc2[N+](=O)[O-])c1	GPR151 activ 8.4 | GPR151 confirm inactive | GPR119 counter inactive
COc1ccc(CCNCc2ccc(F)c(F)c2)cc1OC	none
Fc1ccc(CN2CCN(c3ccc(Cl)cc3)CC2)cc1	none
CC(=O)C(C)Oc1cc(C)cc2oc(=O)c3c(c12)CCCC3 (stereo not given)	GPR151 activ 22.2 | GPR151 confirm inactive | GPR119 counter inactive
CN1CCN(Cc2ccccc2Br)CC1	GPR151 activ 5.1 | GPR151 confirm inactive | GPR119 counter inactive
COc1ccc2c3c([nH]c2c1)C(C)=NCC3	none
COc1ccccc1N1CCN(Cc2ccccc2[N+](=O)[O-])CC1	none
Cc1cc(C)[n+]2c(-c3ccc(Br)cc3)csc2n1	none
CCC1CN(C)CCC1(O)c1ccccc1 (stereo not given)	none
COc1ccc(F)cc1C(=O)C1CCCN(CCO)C1 (stereo not given)	GPR151 activ 8.3 | GPR151 confirm inactive | GPR119 counter inactive
CN1C2CCC1CC(OC(=O)c1ccco1)C2 (stereo not given)	none
COc1ccc(F)cc1C(=O)C1CCCN(Cc2ccc(O)cc2)C1 (stereo not given)	none
C=CCOC(=O)C1=C(C)OC(N)=C(C#N)C12C(=O)Nc1ccc(Cl)cc12 (stereo not given)	none
Cc1ccc(-n2c(/C=C/c3ccccc3O)nc3ccccc3c2=O)cc1	none
C[C@]12CC[C@H](O)C[C@H]1CC[C@@H]1[C@@H]2C[C@@H](O)[C@]2(C)[C@@H](C3=CC(=O)OC3)CC[C@]12O	GPR151 activ 5.7!, TEAD-YAP block 98.1 | GPR151 confirm inactive | GPR119 counter 108.8
O=[N+]([O-])c1ccccc1CN1CCN(Cc2ccccc2)CC1	none
COc1cccc2c1OC1(CCN(C(=O)C3CCC3)CC1)OC2	none
C[C@H]1NC(=O)[C@H]2CN(Cc3ccc4ncccc4c3)CCN2C1=O	none
CN1C2CCC1CC(OC(=O)C(c1ccccc1)c1ccccc1)C2 (stereo not given)	GPR151 activ 5.1 | GPR151 confirm inactive | GPR119 counter inactive
NC1=Nc2ccccc2Sc2ccccc21	GPR151 activ 5.3 | GPR151 confirm inactive | GPR119 counter inactive
O=C(O)c1c2c(nc3ccccc13)CCNC2	GPR151 activ 6.9 | GPR151 confirm inactive | GPR119 counter inactive
CC(C(=O)N1CCC2(CC1)OCCO2)C1Sc2ccccc2NC1=O (stereo not given)	GPR151 activ 9.2 | GPR151 confirm inactive | GPR119 counter inactive
O=c1c2ccccc2nc(/C=C/c2ccc3c(c2)OCO3)n1-c1ccccc1O	GPR151 activ 8.9 | GPR151 confirm inactive | GPR119 counter inactive
COc1cccc([C@H](C)NC(=O)c2cn(CCN3CCCC3)c3cc(-c4cn[nH]c4)ccc23)c1	GPR151 activ 11.3 | GPR151 confirm inactive | GPR119 counter inactive
Cc1cc(OCc2c(C)c(C)cc(C)c2C)c2c3c(c(=O)oc2c1)CCC3	none
CCOC(=O)C1=C(C)OC(N)=C(C#N)C12C(=O)N1c3c(cc(CC)cc32)C(C)CC1(C)C (stereo not given)	GPR151 activ 9.0 | GPR151 confirm inactive | GPR119 counter inactive
CN1CCN(C(=O)C(O)(c2ccccc2)c2ccccc2)CC1	GPR151 activ 10.9 | GPR151 confirm inactive | GPR119 counter inactive
Cc1cc(C)c(CN2CCN(C)C(CCO)C2)cc1C (stereo not given)	none
O=S1(=O)CC2(N3CCOCC3)CCCC21 (stereo not given)	none
CCCCC/C=C\C/C=C\C/C=C\C/C=C\CCCC(=O)NCCO	GPR151 activ 7.1 (no result: FBW7 activator, TEAD-YAP block) | GPR151 confirm inactive | GPR119 counter inactive
CCn1c(O)c(C=NCCc2c[nH]c3ccccc23)c(=O)[nH]c1=O	GPR151 activ 5.4 | GPR151 confirm inactive | GPR119 counter inactive
CCN1CCN(Cc2ccc([N+](=O)[O-])cc2)CC1	GPR151 activ 10.1 | GPR151 confirm inactive | GPR119 counter inactive
O=c1c2cc(Cl)cc(Cl)c2nc(CN2CCOCC2)n1-c1ccccc1F	GPR151 activ 16.8 | GPR151 confirm inactive | GPR119 counter inactive
C=CCN1C[C@H](C)N([C@H](c2ccc(C(=O)N(CC)CC)cc2)c2cccc(OC)c2)C[C@H]1C	GPR151 activ 5.2 (no result: TEAD-YAP block) | GPR151 confirm inactive | GPR119 counter inactive
COc1cc(Br)c(CN2CCN(C)CC2)cc1OC	none
COC(=O)COc1ccc(C=C2C(=O)NC(=O)NC2=O)cc1	GPR151 activ 5.2 | GPR151 confirm inactive | GPR119 counter inactive
COc1ccc(CN2CCN(c3ccc(F)cc3)CC2)c(OC)c1	none
CCOc1ccccc1NC(=O)N1CCC2(CC1)OCCO2	GPR151 activ 12.7 | GPR151 confirm inactive | GPR119 counter inactive
CCCCn1c(=O)c(C(=O)Nc2cccnc2)c(O)c2ccccc21	none
O=C(COc1ccccc1Cl)N1CCN(Cc2ccccc2)CC1	none
CCCCOC(=O)c1ccccc1C(=O)OCCCC	GPR151 activ 5.9! | GPR151 confirm inactive | GPR119 counter inactive
O=P(Oc1ccccc1)(Oc1ccccc1)C1CCS(=O)(=O)C1 (stereo not given)	none
Brc1ccccc1CN1CCOCC1	none
COc1ccc(Br)cc1/C=C1\C(=O)NC(=O)N(c2ccc(C)cc2)C1=O	none
CN1CCN(Cc2ccc(Cl)cc2)CC1	none
Cc1ccc2c(c1)CNc1ccccc1O2	GPR151 activ 5.2 | GPR151 confirm inactive | GPR119 counter inactive
CC1O[C@@H](OC2C[C@@H](O)[C@]3(CO)[C@H]4[C@H](O)C[C@]5(C)C(C6=CC(=O)OC6)CC[C@]5(O)[C@@H]4CC[C@]3(O)C2)C(O)[C@@H](O)[C@H]1O (stereo not given in full)	none (no result: TEAD-YAP block)
CCOC(=O)C1=C(C)OC(N)=C(C(=O)OCC)C12C(=O)N(CC(N)=O)c1ccccc12 (stereo not given)	GPR151 activ 9.6 | GPR151 confirm inactive | GPR119 counter inactive
CCCN1CCC[C@@H]2Cc3[nH]ncc3C[C@H]21	GPR151 activ 7.8! | GPR151 confirm inactive | GPR119 counter inactive
O=c1c2ccccc2nc(/C=C/c2ccco2)n1-c1ccc(O)cc1	GPR151 activ 5.1 | GPR151 confirm inactive | GPR119 counter inactive
CCOC(=O)c1c(CN2CCCCC2)n(Cc2ccccc2)c2cc(Br)c(O)cc12	GPR151 activ 5.0 | GPR151 confirm inactive | GPR119 counter inactive
O=C(CSc1ncccn1)Nc1ccc(Cl)cc1C(=O)c1ccccc1	none
CCN1CCN(Cc2cc(OC)c(O)c(OC)c2)CC1	none
CCCCCCOc1ccc(CN2CCN(CCO)CC2)cc1	GPR151 activ 5.9 | GPR151 confirm inactive | GPR119 counter inactive
CCc1c(C(=O)NCc2ccccn2)c(=O)cc(C)n1Cc1ccc(C)o1	none
